target: CD48; assay: pooled miR-30 sensor sort-seq; sequence = guide strand; settings: shRNA
Note: reference of the scale not given here.

Sequence	sensor-assay potency score (higher = more potent)
TTCTTGCTCATTCCCAGTCTTT	-1.11
TAATTCAGCAGCATGCTTCTGG	0.539
TTGATCTTCCATTCTTGCTCAT	0.311
TTGCTGCTCACAGAATTGCTGA	-0.332
TGAGGATCAAGTCTGACCCTGC	0.0902
TTGTTTGTAGTTCTCAGGCAGG	-0.932
TAATGTTGTCACAATTTTGGGT	0.114
TTAACTTGAAAATCCTCGTTGA	1.27
TCCCATTCTACAATCTTCTGGT	-0.143

target: CD58; assay: as above; settings: shRNA

Sequence	sensor-assay potency score (higher = more potent)
TTGTTTTTTCCATAGGACCTCT	-0.0433
TTGAGTTACGTTTACATTGCTC	-0.143
TTAAAAGATGAGAAAGCTCTGA	-0.214
TATACAGCACAATACATGTTGT	-0.688
TTGTGGAAGATCATTTTCCATC	-1.11
TAAAGAAAGAACTTCATGGTAT	0.701
ATATACAGCACAATACATGTTG	0.0974
TTATCCTTTTGTTTTTTCCATA	-1.18
TAAAAGATGAGAAAGCTCTGAA	0.844
TTTAAAGGCACATTGCTTGGTA	0.706
TAAAATAATTTAGTTATGCTGT	-0.222
TACAGCACAATACATGTTGTAA	-0.704
TTTGTTGGGAAAAACAGCTGAT	-0.0646
TTCATATACAGCACAATACATG	-1.42
TATAAGTGCATATCTGTGTCTT	0.724
TAATAAGTTGATGACAGCCAAA	-1.7
TTAAAATATATACTGGTTGAGT	-0.467
TTGCTCCATAGGACAATCCCAT	-1.06
TACATGTTGTAATTACTGCTAA	-0.161
TAATGCTCTGGTATCATGCATT	-0.599
TTACAAAAGTATCTACATCATC	-0.687
TTCTTCTTAAAGCAGCTGCTTC	-0.594
TTTCATACTCATCTTCATCTGA	0.555

target: CD86; assay: as above; settings: shRNA

Sequence	sensor-assay potency score (higher = more potent)
TAGCAAGCACTGACAGTTCAGA	-0.996
ATTATCTTGAGATTTCTGCATA	-0.445
TTGTGAAGTCTCAGGGTCCAAC	-1.21
TACTATTTCAGGTTGACTGAAG	-0.445
AACACTGTCAAATTTCTCTTTG	-0.375
TAACTGTTGGAAGTACAGCTGT	-0.0777
TCATATTGCTCGTAACATCAGG	-0.912
TCTTGGTCTGTTCACTCTCTTC	-1.55

From the OligoGym collection
